# High-throughput results (PubChem BioAssay)
# HCMV antiviral: human cytomegalovirus inhibition; HFF cells, HCMV-luciferase reporter, 72 h; stronger effect = lower value; activity change, negative = inhibition, % at 57.5 µM; 4.5% of 410,000 active; in the data active = activity change below about -60%; inconclusive = no clear call, values can overlap the other calls; inactive = above about -39%
#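 Two-dose cell screen: HFF monolayers treated with compounds and infected with luciferase-expressing HCMV at 1 PFU/cell, 72 h at 37C, then lysed for luciferase measurement.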
# Lassa entry inh: inhibitors of Lassa virus binding or cell entry; Lassa virus pseudotype entry inhibition, cell reporter; Potency, µM (titrated, usually from 37.9 µM), inactives show top-dose activity change, negative = inhibition, hits mostly inhibitors; 1.2% of 300,000 active; AID 540256; calls by dose curve; tested in HEK293 cells; also: potency is read from the fitted curve at half-maximal effect; nearly all actives have a fitted effect of over 50% in size
# Pf growth 96h: P. falciparum growth inhibition at 96 hour, primary screen for plastid delayed-death inhibitors | 6.9% of 320,000 active | P. falciparum luciferase reporter growth, 96 h | Potency, µM (titrated, usually from 28.7 µM), without a hit: at the top dose activity change, negative = inhibition, usual class: inhibitors; also: potency is read from the fitted curve at half-maximal effect
#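 Delayed-death screen, second-generation endpoint: infected erythrocytes, 2% hematocrit, 0.05% parasitemia final; 96 hours at 37 C, 5% CO2; luciferase detection reagent; luminescence decrease equals reduced growth.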
# Pf growth 48h: P. falciparum growth inhibition at 48 hours (one generation); P. falciparum luciferase growth in erythrocytes, 48 h; Potency, µM (highest dose often 28.7 µM), without a hit: at the highest dose activity change, negative = inhibition, hits mostly inhibitors; 5.9% of 310,000 active; AID 504832; also: potency is read from the fitted curve at half-maximal effect
#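 First compound was added to culture medium, then infected red cells at 0.1% parasitemia and 2% hematocrit (final). After incubation at 37 C under 5% CO2, luciferase detection reagent was dispensed and light output recorded.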
# HCV inh: HCV inhibition; Huh7.5.1 HCVcc-Cre infection, luciferase reporter, 44 h; AID 651820; Potency, µM (doses to about 41.8 µM), for inactives: top-dose activity change, negative = inhibition, actives largely listed as inhibitors; 3.4% of 340,000 active; also: potency is read from the fitted curve at half-maximal effect
#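 Antiviral activity was scored by luciferase reporter output from cells infected with HCVcc-Cre (~0.5 moi) in presence of compound, 44 h infection period, cells seeded 1,000/well 4 h prior.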
# Marburg entry inh: Marburg virus entry inhibition | Marburg virus pseudotyped entry inhibition, cell reporter | Potency, µM (top dose mostly 37.8 µM), for the others: top-dose activity change, negative = inhibition, usual class: inhibitors | 1.8% of 300,000 active | AID 540276; calls by dose curve; tested in HEK293 cells; also: potency is read from the fitted curve at half-maximal effect
# * = called active by the depositor; ? = inconclusive; nt = no result shown; [ ] = remark or other dose. Hits are enriched below; roughly 14% of the tested compounds scored in any of these assays. Unless noted, calls follow the shape of the dose curve; as a rule, active = well fitted inhibition curve with a large enough effect; inconclusive = small, poorly fitted or top-dose-only effect, or another doubt; inactive = no such curve, though single readings can be large or run the other way. % is scaled to controls: 0 for no effect and ±100 for the full control effect.
SMILES,HCMV antiviral,Lassa entry inh,Pf growth 96h,Pf growth 48h,HCV inh,Marburg entry inh
COc1ccc(CCNC(=O)c2ccc(N3CCCC3=O)cc2)cc1OC,21.7,-1.0%,4.4%,-21.9%,0.3%,8.2%
CC(C(=O)Nc1ccc(S(=O)(=O)N2CCCC2)cc1)N(C)CC(=O)Nc1cccc(F)c1 (stereo not drawn),15.9,nt,nt,nt,?,nt
CN(CCc1ccccc1)C(=O)c1ccc(NC(=O)Cc2ccc(NC(=O)C3CCCN(C(=O)CCc4ccccc4)C3)cc2)cc1 (stereo not drawn),-70.8*,nt,nt,nt,0.562µM*,nt
CC1CCCCC1NC(=O)c1cc(Cl)nc2ccccc12 (stereo not drawn),-8.7,nt,nt,nt,nt,nt
O=S(=O)(NC(=NC1CCCCC1)c1ccccc1)c1ccc(F)cc1,5.2,0.1%,9.28µM*,?,nt,-2.9%
COc1ccc(NC(=O)CSc2nc3ccccc3c(=O)n2CCCN2CCCCC2)c(OC)c1,-28.8,-27.0%,9.28µM*,nt,-28.4%,?
CN(CCc1ccccc1)C(=O)c1ccc(NC(=O)Cc2ccc(NC(=O)C3CCN(C(=O)C4CCCCC4)CC3)cc2)cc1,-60.4*,nt,nt,nt,-24.2%[8.37 µM],nt
CN(C)c1cc(N/N=C/c2ccc(Cl)cc2)nc(N(C)C)n1,?,11.6µM*,-16.9%,?,7.08µM*,?
O=C(NCCCCc1ccccc1)C12CN(Cc3ccccc3)CC1C(c1cccc([N+](=O)[O-])c1)=NO2 (stereo not drawn),21.7,nt,?,4.65µM*,?,6.6%
CCN(CC)C(=O)C1=C(C)N(CCC2=CCCCC2)C(=O)C(CC(=O)NCc2cccs2)C1 (stereo not drawn),-6.5,nt,nt,nt,nt,nt
O=C(Nc1ccc2nc(SCC(=O)N3CCOCC3)sc2c1)c1cccc(Cl)c1,-4.9,-32.3%[46.1 µM],nt,nt,nt,2.6%[46.1 µM]
CCOC(=S)SCc1cn2ccccc2n1,-29.2,13.6%,-11.0%,-2.9%,-1.7%,-15.7%[46.1 µM]
Cc1ccc(C(=O)NC2CCN(Cc3ccccc3)CC2)cc1S(=O)(=O)N1CCOCC1,?,-6.7%,?,-16.0%,?,-21.2%
CCOC(=O)Nc1ccc2c(CN(C)Cc3ccc(F)cc3)cc(=O)oc2c1,-91.8*,nt,16.4%,7.4%,-12.5%,21.0%[46.1 µM]
CCC(=O)N1CCc2cc(S(=O)(=O)Nc3ccccc3C)ccc21,3.2,-6.2%,0.928µM*,1.7%,-2.7%,-27.6%[46.1 µM]
CN(C)CCNS(=O)(=O)c1ccc(N2CCN(c3ccc(F)cc3)CC2)c([N+](=O)[O-])c1,-76.1*,?,?,11.7µM*,10µM*,18.4µM*
CCOC(=O)N1CCC(n2c(SCC(=O)NCc3ccccc3)nc3ccccc3c2=O)CC1,-37.6,-18.0%,?,?,?,2.0%
Cc1ccc(CNC(=S)NC2CCC(C(C)(C)C)CC2)cc1 (stereo not drawn),?,nt,11.7µM*,9.28µM*,?,nt
Cc1oc(-c2ccccc2F)nc1CS(=O)(=O)CC(=O)N1CCCCCC1,-23.4,nt,?,9.4%,-26.8%,1.0%
CCOc1ccc(CNC(=O)CCCn2nc(CC)n3c(cc4occc43)c2=O)cc1,-60.0*,nt,55.7%,-15.1%,?,nt
CCOc1ccc(NC(=S)NNc2ccnc3cc(Cl)ccc23)cc1,54.4,-0.5%,2.08µM*,?,3.16µM*,?
Cc1c(/C=N/NC(=O)CNc2ccccc2)c2ccccn2c1C(=O)c1ccccc1,-19.9,?,2.94µM*,2.08µM*,?,-53.8%
C=CCn1c(COc2ccc(F)cc2)nnc1SCC(=O)NC1CC1,-19.8,-0.2%,12.2%,-0.2%,23.3%,-2.2%[46.1 µM]
CCCCNC(=O)CC1Nc2cc(C)c(C)cc2NC1=O (stereo not drawn),-13.7,12.5%[46.1 µM],nt,nt,nt,6.8%[46.1 µM]
COc1ccc(C(=O)N2CCN(Cc3ccc(OC)c(OC)c3)CC2)cc1,29.6,-10.6%[46.1 µM],4.4%,-1.3%,4.0%,8.9%[46.1 µM]
SMILES,HCMV antiviral,Lassa entry inh,Pf growth 96h,Pf growth 48h,HCV inh,Marburg entry inh
COc1ccc(CCNC(=O)CCNC(=O)c2ccc(Cl)cc2)cc1OC,0.9,11.6%,?,-10.9%,2.0%,11.3%
NNC(=S)NCc1ccccc1,-23.5,?,9.28µM*,?,8.9%,10.8%[46.1 µM]
COC(=O)CN1CCN(C(c2ccccc2)c2ccccc2)CC1,3.6,-9.6%,4.8%,-4.8%,-13.4%,?
O=C(CSc1nncc(=O)[nH]1)NC1CCCCC1,-26.1,nt,3.7µM*,11.0%,4.2%,8.1%[46.1 µM]
CN1CCN(c2nc(-c3ccccc3)nc(-c3ccccc3)c2C#N)CC1,-9.5,?,?,?,?,?
CCN1C(=O)[C@H]2[C@@H](c3ccc(-c4ccc(C(C)=O)cc4)cc3)N[C@@](Cc3ccccc3)(C(=O)OC)[C@H]2C1=O,11.1,nt,10.4µM*,13.1µM*,?,nt
CN1CCN(Cc2nc3c(c(=O)n(C)c(=O)n3C)n2Cc2ccccc2Cl)CC1,nt,nt,nt,nt,nt,-5.1%
CC(=O)c1ccccc1NC(C(=O)NC1CCCCC1)C(C)C (stereo not drawn),6.5,nt,nt,nt,nt,nt
COc1ccc(-c2nc(CSCC(=O)N3CCc4ccccc4C3)c(C)o2)cc1OC,1.1,nt,?,?,?,nt
CC1=C(C(=O)OC2CCCCCCC2)C(c2cc3c(cc2Br)OCO3)CC(=O)N1 (stereo not drawn),?,?,nt,10.4µM*,?,-54.1%
COc1ccncc1-c1ccc(C2=CC(=O)CC(C)(C)C2=O)cc1,17.8,nt,nt,nt,nt,nt
C=CCNC(=S)N/N=C/c1ccc(C)cc1C,-62.1*,?,?,10.4µM*,-18.8%,?
CCCC(=O)Nc1nn(C)c2nc3c(C)cccc3cc12,33.4,5.0%,61.9%,?,5.7%,-3.9%
CC1=C(C(=O)OCc2ccc3c(c2)OCO3)C(c2cccc([N+](=O)[O-])c2)NC(=O)N1 (stereo not drawn),-80.7*,nt,31.2%,4.5%,11.2µM*,nt
Cc1ccc(-n2nc(C(=O)N(C)c3ccc(C)c(C)c3)c3c4ccccc4n(C)c3c2=O)cc1,-1.3,?,nt,nt,nt,0.8%[46.1 µM]
CCC(C)NC(=O)CSC1=Nc2ccccc2C2=NC(CC(=O)NCc3ccccc3)C(=O)N12 (stereo not drawn),11.0,7.8%,-0.8%,9.28µM*,2.0%,-11.2%
CCOC(=O)C1CCCCN1Cc1ccc(C(F)(F)F)cc1 (stereo not drawn),-2.8,-27.5%,9.28µM*,nt,?,-3.3%
CC12CCC(C(NC(=S)NN)C1=O)C2(C)C (stereo not drawn),3.5,7.4%[46.1 µM],nt,nt,17.6%,2.8%[46.1 µM]
C/C(Sc1nnc(Cc2ccccc2)o1)=C(\O)c1ccccc1,-17.6,14.4%[46.1 µM],nt,nt,-9.7%,-11.2%[46.1 µM]
COc1ccc(-c2csc(N(Cc3ccccc3)C(=O)COc3ccc(Cl)cc3)n2)cc1,14.2,3.9%,?,1.3%,6.7%,-17.2%
Cc1cc(C)c(S(=O)(=O)c2cccc(Cl)c2)c(Cl)n1,32.5,-9.0%,?,10.4µM*,?,-6.0%[46.1 µM]
COc1cc(NC(=O)c2nccnc2N)cc(C(=O)Nc2cccc(C(F)(F)F)c2)c1,-7.4,nt,?,?,-18.2%,nt
CC(=O)N1c2ccc(S(=O)(=O)NCCC(=O)NCCc3ccc(Cl)cc3)cc2CC1C (stereo not drawn),-61.5*,nt,-17.6%,-5.9%,?,nt
CCN(CC)S(=O)(=O)c1ccc(N2CCCCC2)c(NC(=O)/C(C#N)=C/c2ccc(OC)cc2)c1,29.6,-13.4%,11.7µM*,?,?,?
